# Reference: publication PMC7862700, “An all-to-all approach to the identification of sequence-specific readers for epigenetic DNA modifications on cytosine”
# Key:
# Test in all cases: DAPPL (digital affinity profiling via proximity ligation, sequencing); 10 mM Tris-HCl pH 7.5, 50 mM NaCl, 1 mM DTT, 4% glycerol, room temperature, 30 min; GST-TFs on glutathione beads, 16-mer random dsDNA library, 0.1% formaldehyde crosslink after washing; high values mean tight binding
# [1] = biological target: T1, FEV (Homo sapiens, UniProt Q99581 1-238); settings: protein: recombinant; tags: N-terminal GST; dsDNA, one strand shown
# T1 sequence: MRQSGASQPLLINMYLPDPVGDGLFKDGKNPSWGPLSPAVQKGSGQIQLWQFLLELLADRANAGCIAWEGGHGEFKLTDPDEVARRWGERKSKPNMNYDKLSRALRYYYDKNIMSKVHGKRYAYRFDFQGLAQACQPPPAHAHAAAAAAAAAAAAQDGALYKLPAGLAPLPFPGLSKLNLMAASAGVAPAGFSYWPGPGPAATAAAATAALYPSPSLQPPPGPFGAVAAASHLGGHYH
# Summary of the method: (§1)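 Binding signal is each hexamer's read frequency for a factor divided by its frequency in the tag-only sample. The factors were GST-fused human transcription factors from yeast, captured on glutathione beads, DNA-barcoded and pooled with that sample. Pools were incubated with 200 nmole of a random double-stranded 16-mer DNA library in Tris/NaCl/DTT/glycerol buffer at room temperature for 30 min, then washed, crosslinked with 0.1% formaldehyde, proximity-ligated with BsaI/T4 ligase (1 h, 37 °C), PCR-amplified and sequenced on an Illumina NextSeq500.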
# [2] = biological target: ETV5 (Homo sapiens, UniProt P41161 1-510); settings: protein: recombinant; tags: N-terminal GST; dsDNA, one strand shown
# Chain of ETV5 (P41161 whole entry): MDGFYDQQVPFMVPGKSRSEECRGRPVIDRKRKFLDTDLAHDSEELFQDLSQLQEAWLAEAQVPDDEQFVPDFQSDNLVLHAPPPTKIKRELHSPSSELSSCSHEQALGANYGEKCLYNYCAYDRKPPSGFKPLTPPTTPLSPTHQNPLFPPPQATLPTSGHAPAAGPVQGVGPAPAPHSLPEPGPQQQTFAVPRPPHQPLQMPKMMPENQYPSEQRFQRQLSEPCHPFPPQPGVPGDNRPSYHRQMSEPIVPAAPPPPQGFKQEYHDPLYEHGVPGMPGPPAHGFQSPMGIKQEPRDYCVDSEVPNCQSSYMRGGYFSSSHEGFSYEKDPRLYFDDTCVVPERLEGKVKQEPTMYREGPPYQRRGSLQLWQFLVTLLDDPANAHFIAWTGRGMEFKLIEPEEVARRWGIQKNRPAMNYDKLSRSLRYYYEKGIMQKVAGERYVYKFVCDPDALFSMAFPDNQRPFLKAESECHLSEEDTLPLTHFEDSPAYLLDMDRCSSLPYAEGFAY
# Summary of the method: as §1
# [3] = biological target: HSF1 (Homo sapiens, UniProt Q00613 1-529); settings: protein: recombinant; tags: N-terminal GST; chain copies: 3; dsDNA, one strand shown
# Chain of HSF1 (Q00613 whole entry): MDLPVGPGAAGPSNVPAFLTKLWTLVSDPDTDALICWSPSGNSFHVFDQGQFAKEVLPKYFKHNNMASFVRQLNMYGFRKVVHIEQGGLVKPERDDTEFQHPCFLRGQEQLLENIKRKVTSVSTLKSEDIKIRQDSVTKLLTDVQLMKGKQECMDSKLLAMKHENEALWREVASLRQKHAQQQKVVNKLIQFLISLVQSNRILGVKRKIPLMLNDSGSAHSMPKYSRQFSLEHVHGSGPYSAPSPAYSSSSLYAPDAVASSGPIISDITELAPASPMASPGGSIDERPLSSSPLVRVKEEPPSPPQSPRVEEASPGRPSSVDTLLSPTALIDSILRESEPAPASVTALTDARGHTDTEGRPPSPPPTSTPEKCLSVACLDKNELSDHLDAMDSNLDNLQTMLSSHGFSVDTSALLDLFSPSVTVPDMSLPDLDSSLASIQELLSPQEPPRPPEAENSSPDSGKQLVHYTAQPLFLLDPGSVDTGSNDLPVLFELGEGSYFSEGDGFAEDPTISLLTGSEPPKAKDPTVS
# Summary of the method: as §1
# [4] = biological target: ELF4 (Homo sapiens, UniProt Q99607 1-663); settings: protein: recombinant; tags: N-terminal GST; dsDNA, one strand shown
# Chain of ELF4 (Q99607 whole entry): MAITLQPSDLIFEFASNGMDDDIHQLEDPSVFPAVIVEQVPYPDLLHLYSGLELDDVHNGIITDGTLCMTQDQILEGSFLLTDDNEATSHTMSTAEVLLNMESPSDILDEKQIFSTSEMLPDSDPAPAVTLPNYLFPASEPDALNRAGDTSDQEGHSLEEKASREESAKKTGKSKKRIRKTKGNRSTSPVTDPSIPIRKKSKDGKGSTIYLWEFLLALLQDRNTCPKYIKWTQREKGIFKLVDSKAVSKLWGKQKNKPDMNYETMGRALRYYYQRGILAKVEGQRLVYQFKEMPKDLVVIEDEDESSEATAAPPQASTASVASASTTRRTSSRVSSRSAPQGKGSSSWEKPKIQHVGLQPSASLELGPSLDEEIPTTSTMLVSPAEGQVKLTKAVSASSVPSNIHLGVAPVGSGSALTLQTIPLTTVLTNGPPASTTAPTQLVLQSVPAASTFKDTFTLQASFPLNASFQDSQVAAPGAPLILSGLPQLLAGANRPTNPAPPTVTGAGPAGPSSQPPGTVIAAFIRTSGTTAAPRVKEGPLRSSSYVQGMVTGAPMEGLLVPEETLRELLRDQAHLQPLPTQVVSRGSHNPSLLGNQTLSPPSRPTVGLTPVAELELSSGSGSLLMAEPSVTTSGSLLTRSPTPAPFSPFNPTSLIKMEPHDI
# Summary of the method: as §1
# [5] = biological target: T2, ELK4 (Homo sapiens, UniProt P28324-2 1-405); settings: protein: recombinant; tags: N-terminal GST; dsDNA, one strand shown
# T2 sequence: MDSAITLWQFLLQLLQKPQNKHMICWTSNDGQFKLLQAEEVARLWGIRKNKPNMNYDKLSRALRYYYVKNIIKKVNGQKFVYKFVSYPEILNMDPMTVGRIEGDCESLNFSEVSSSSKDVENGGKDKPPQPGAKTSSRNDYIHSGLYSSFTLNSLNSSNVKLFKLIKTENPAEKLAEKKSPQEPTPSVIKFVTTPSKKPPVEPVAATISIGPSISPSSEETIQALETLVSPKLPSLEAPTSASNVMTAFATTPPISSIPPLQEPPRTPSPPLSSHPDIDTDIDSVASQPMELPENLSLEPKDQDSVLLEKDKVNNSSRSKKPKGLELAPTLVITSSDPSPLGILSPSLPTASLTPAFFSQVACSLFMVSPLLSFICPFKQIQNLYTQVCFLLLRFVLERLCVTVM
# Summary of the method: as §1
# [6] = biological target: T3, ETV2 (Homo sapiens, UniProt O00321 1-342); settings: protein: recombinant; tags: N-terminal GST; dsDNA, one strand shown
# T3 sequence: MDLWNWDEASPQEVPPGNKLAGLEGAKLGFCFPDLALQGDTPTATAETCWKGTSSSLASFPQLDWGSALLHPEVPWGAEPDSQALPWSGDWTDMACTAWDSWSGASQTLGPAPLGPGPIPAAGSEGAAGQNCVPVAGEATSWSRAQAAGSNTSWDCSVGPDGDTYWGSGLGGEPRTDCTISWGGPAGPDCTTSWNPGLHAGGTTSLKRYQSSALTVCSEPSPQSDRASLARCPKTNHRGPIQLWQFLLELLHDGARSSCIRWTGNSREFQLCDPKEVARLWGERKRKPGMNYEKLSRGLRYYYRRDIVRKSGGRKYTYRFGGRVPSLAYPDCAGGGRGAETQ
# Summary of the method: as §1
# [7] = biological target: T4, ELF3 (Homo sapiens, UniProt P78545 1-371); settings: protein: recombinant; tags: N-terminal GST; dsDNA, one strand shown
# T4 sequence: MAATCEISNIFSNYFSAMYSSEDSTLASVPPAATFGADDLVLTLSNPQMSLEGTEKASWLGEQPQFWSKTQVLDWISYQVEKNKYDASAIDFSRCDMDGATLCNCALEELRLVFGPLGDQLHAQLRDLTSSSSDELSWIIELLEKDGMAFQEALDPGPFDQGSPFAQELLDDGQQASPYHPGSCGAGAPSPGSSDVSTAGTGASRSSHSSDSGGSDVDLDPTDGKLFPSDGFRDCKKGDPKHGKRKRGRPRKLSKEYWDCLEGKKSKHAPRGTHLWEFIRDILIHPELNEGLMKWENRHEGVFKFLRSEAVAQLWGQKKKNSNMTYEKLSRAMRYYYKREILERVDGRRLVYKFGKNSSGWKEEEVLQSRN
# Summary of the method: as §1
# [8] = biological target: CRX (Homo sapiens, UniProt O43186 1-299); settings: protein: recombinant; tags: N-terminal GST; dsDNA, one strand shown
# Chain of CRX (O43186 whole entry): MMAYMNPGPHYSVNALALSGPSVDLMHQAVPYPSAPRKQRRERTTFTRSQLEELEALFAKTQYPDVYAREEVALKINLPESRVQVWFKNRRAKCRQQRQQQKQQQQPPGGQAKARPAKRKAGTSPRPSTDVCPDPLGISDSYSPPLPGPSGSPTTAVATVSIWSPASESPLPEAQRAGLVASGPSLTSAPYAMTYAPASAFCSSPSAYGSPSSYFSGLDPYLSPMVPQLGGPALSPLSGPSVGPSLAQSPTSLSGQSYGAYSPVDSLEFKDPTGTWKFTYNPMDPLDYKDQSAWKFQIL
# Summary of the method: as §1
# [9] = biological target: ETV1 (Homo sapiens, UniProt P50549 1-477); settings: protein: recombinant; tags: N-terminal GST; dsDNA, one strand shown
# Chain of ETV1 (P50549 whole entry): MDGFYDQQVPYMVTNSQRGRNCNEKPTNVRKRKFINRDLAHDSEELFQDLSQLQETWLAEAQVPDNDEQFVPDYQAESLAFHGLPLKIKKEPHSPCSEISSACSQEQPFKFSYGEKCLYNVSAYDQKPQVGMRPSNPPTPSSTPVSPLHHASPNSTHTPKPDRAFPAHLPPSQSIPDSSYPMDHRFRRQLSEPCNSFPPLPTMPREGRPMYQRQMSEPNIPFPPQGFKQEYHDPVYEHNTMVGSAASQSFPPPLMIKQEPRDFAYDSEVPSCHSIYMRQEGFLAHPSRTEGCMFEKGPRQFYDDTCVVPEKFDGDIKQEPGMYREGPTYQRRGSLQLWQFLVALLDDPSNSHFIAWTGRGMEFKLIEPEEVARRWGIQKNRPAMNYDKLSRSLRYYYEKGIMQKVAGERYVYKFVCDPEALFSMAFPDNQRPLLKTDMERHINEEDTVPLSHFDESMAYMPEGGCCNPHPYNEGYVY
# Summary of the method: as §1
# [10] = biological target: T5, ERF (Homo sapiens, UniProt P50548 1-548); settings: protein: recombinant; tags: N-terminal GST; dsDNA, one strand shown
# T5 sequence: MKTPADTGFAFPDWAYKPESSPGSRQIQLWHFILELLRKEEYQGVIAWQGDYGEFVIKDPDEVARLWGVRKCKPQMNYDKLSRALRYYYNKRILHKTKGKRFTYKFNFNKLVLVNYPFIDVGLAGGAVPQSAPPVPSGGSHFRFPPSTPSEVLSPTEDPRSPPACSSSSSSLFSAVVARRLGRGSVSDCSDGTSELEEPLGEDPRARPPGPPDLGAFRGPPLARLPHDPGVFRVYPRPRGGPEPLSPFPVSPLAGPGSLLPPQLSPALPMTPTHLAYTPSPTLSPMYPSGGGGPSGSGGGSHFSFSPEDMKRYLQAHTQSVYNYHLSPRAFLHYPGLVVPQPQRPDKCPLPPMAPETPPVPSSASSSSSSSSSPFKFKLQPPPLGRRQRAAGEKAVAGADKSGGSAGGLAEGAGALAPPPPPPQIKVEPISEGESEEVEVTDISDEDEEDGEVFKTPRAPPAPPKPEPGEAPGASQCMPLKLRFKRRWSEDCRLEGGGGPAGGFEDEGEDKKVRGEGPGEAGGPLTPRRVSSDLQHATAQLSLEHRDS
# Summary of the method: as §1
# [11] = biological target: T6, ETV3L (Homo sapiens, UniProt Q6ZN32 1-361); settings: protein: recombinant; tags: N-terminal GST; dsDNA, one strand shown
# T6 sequence: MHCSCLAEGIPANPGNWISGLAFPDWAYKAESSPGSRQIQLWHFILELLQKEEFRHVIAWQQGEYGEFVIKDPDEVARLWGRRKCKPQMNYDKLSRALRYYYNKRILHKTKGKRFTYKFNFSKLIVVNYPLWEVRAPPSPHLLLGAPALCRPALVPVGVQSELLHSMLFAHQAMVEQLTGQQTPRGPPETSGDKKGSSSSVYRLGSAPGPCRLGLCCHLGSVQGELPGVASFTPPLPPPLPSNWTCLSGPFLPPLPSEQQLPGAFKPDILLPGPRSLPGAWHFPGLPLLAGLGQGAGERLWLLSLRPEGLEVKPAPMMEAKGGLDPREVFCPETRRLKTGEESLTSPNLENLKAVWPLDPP
# Summary of the method: as §1
# [12] = biological target: T7, ETS2 (Homo sapiens, UniProt P15036 1-469); settings: protein: recombinant; tags: N-terminal GST; dsDNA, one strand shown
# T7 sequence: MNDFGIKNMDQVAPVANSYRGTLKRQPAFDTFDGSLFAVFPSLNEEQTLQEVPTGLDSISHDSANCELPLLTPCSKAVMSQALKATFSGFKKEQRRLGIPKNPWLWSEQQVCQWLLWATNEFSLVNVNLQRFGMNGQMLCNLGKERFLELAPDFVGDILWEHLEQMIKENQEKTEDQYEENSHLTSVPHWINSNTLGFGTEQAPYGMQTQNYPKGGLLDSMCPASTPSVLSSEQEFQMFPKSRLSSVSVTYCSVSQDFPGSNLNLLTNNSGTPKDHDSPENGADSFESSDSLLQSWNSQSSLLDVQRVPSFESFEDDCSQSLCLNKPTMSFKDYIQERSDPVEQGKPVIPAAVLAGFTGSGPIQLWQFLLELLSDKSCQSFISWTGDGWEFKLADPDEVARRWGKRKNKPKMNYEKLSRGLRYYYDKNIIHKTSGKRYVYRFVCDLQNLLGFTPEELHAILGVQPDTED
# Summary of the method: as §1
# [13] = biological target: T8, SPDEF (Homo sapiens, UniProt O95238 1-335); settings: protein: recombinant; tags: N-terminal GST; dsDNA, one strand shown
# T8 sequence: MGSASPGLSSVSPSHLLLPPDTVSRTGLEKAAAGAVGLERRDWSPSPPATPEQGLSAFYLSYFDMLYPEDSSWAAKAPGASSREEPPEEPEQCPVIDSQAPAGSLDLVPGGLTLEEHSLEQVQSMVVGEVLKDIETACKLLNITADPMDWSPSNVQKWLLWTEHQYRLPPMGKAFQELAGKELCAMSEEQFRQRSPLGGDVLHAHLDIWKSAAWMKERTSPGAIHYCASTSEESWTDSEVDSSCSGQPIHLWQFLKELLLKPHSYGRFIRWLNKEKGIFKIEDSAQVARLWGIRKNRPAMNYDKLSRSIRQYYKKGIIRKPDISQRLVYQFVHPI
# Summary of the method: as §1
# [14] = biological target: T9, ETV7 (Homo sapiens, UniProt Q9Y603 1-341); settings: protein: recombinant; tags: N-terminal GST; dsDNA, one strand shown
# T9 sequence: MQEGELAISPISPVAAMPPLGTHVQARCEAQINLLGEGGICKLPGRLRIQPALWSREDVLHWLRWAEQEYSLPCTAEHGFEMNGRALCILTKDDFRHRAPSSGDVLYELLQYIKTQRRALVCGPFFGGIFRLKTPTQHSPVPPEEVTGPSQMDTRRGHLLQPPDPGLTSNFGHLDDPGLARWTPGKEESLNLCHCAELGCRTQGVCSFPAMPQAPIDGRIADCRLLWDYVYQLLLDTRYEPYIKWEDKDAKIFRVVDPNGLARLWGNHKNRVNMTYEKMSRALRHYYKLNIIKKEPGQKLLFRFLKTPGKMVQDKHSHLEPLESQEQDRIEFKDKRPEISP
# Summary of the method: as §1
# [15] = biological target: T10, ELF5 (Homo sapiens, UniProt Q9UKW6-2 1-255); settings: protein: recombinant; tags: N-terminal GST; dsDNA, one strand shown
# T10 sequence: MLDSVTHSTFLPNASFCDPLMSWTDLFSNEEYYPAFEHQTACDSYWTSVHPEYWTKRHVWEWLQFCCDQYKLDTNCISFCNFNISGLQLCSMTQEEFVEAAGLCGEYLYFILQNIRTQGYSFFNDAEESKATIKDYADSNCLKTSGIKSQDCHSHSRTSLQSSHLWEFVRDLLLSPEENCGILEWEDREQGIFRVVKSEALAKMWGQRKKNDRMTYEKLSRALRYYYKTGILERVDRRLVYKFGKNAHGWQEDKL
# Summary of the method: as §1
# [16] = biological target: T11, ETV3 (Homo sapiens, UniProt P41162-2 1-143); settings: protein: recombinant; tags: N-terminal GST; dsDNA, one strand shown
# T11 sequence: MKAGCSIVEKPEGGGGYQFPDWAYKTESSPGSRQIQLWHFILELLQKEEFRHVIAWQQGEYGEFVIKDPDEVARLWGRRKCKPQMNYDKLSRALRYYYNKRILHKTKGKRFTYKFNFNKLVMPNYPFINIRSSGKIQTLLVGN
# Summary of the method: as §1
# [17] = biological target: ETV6 (Homo sapiens, UniProt P41212 1-452); settings: protein: recombinant; tags: N-terminal GST; dsDNA, one strand shown
# Chain of ETV6 (P41212 whole entry): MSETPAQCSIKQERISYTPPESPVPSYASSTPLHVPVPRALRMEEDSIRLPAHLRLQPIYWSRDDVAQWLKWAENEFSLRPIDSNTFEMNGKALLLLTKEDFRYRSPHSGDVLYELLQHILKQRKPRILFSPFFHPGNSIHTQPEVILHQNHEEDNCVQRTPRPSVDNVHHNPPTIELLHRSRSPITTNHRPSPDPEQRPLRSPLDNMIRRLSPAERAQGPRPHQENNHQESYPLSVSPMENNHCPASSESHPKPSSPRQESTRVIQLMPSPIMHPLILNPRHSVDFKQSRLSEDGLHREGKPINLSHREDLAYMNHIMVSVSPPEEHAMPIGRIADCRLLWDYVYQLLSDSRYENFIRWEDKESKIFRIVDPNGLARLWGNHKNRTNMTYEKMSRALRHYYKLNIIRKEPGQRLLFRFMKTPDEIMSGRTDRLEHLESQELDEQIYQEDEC
# Summary of the method: as §1
sequence,measurement,setting,value
AAATAG,binding signal,[1],"1.16 fold enrichment (6-mer frequency, TF over GST control)"
same,binding signal,[2],"1.2 fold enrichment (6-mer frequency, TF over GST control)"
same,binding signal,[3],"1.09 fold enrichment (6-mer frequency, TF over GST control)"
same,binding signal,[4],"1.02 fold enrichment (6-mer frequency, TF over GST control)"
same,binding signal,[5],"1.15 fold enrichment (6-mer frequency, TF over GST control)"
same,binding signal,[6],"1.06 fold enrichment (6-mer frequency, TF over GST control)"
same,binding signal,[7],"1.17 fold enrichment (6-mer frequency, TF over GST control)"
same,binding signal,[8],"1.11 fold enrichment (6-mer frequency, TF over GST control)"
same,binding signal,[9],"1.11 fold enrichment (6-mer frequency, TF over GST control)"
same,binding signal,[10],"1.11 fold enrichment (6-mer frequency, TF over GST control)"
same,binding signal,[11],"1.15 fold enrichment (6-mer frequency, TF over GST control)"
same,binding signal,[12],"1.12 fold enrichment (6-mer frequency, TF over GST control)"
same,binding signal,[13],"1 fold enrichment (6-mer frequency, TF over GST control)"
same,binding signal,[14],"1.23 fold enrichment (6-mer frequency, TF over GST control)"
same,binding signal,[15],"1.14 fold enrichment (6-mer frequency, TF over GST control)"
same,binding signal,[16],"1.21 fold enrichment (6-mer frequency, TF over GST control)"
same,binding signal,[17],"1.18 fold enrichment (6-mer frequency, TF over GST control)"
